Assay results: PubChem BioAssay (NCATS)
Inconclusive results are not listed. Where a call stands in place of a potency, no number is given. Values without a mark were called inactive. The source made the active and inactive calls. Calls follow the shape of the dose curve; as a rule, active = well fitted curve in the direction sought with a large enough effect; inconclusive = small, poorly fitted or top-dose-only effect, or another doubt; inactive = no such curve, though single readings can be large; an effect the other way counts as inactive or inconclusive.

How the values were obtained:
[1] = target: Cellular tumor antigen p53 (Homo sapiens) (UniProt P04637); test: Primary qHTS for small molecule compounds that upregulate eGFP-tagged delta133p53alpha (in N-terminal) cells. (AID 2060322); conditions: NCI-H358 eGFP-delta133p53alpha fluorescence, 24 h; activation: active compounds read high; also: nearly all actives have a fitted effect of over 75% in size; also: potency is read from the fitted curve at half-maximal effect;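 as to activation: cells pre-induced with doxycycline then dosed without doxycycline; series mostly up to about 56 µM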
In short: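 NCI-H358 cells pre-induced 24 h with 10 ng/ml doxycycline for eGFP-delta133p53alpha, plated dox-free and exposed 24 h at 37C to titrated compounds. Fixed, Hoechst-stained; gated GFP peak intensity by laser scanning cytometry, normalized to DMSO (0%) and 57.5 uM 5-azacytidine (100%).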

[2] = target: Aldehyde dehydrogenase, mitochondrial (Homo sapiens) (UniProt P05091); test: qHTS for Inhibitors of the Aldehyde Dehydrogenase Family (ALDH2) Primary screen (AID 2061308); also: nearly all actives have a fitted effect of over 55% in size
[3] = target: Retinaldehyde dehydrogenase 3 (Homo sapiens) (UniProt P47895); test: qHTS for Inhibitors of the Aldehyde Dehydrogenase Family (ALDH1A3) Primary screen (AID 2061315)

Chain of Cellular tumor antigen p53 (Homo sapiens) (P04637 whole entry, looked up): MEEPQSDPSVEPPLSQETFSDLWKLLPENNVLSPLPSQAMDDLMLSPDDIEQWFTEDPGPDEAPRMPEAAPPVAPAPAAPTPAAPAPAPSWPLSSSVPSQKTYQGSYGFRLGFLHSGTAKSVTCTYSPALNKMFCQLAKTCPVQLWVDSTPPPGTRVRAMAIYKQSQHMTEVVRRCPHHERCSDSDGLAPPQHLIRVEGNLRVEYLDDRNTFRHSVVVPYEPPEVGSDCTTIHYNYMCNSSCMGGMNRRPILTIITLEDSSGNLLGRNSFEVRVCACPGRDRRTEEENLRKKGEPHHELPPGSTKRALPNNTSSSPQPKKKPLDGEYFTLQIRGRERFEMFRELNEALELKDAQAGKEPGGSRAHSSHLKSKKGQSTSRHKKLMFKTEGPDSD

Structure (SMILES): C=C1[C@@H](C2=CC(=O)OC2)CC[C@@]2(O)[C@@H]1CC1[C@H]2CC[C@@H]2C[C@@H](O[C@H]3O[C@@H](C)[C@@H](O[C@@H]4O[C@H](CO[C@@H]5O[C@H](CO)[C@@H](O)[C@H](O)[C@H]5O)[C@@H](O)[C@H](O)[C@H]4O)[C@H](OC)[C@H]3O)CC[C@]12C (stereo partly specified)
- activation [1]: 7.14%
- Potency [2]: inactive
- Potency [3]: inactive

Structure (SMILES): CC(C)=CCC(O)/C(C)=C/CO[C@@H]1O[C@H](CO)[C@@H](O)[C@H](O)[C@H]1O (stereo partly specified)
- activation [1]: -15.2%
- Potency [2]: inactive
- Potency [3]: inactive

Structure (SMILES): C[C@@H]1O[C@@H](O[C@H]2[C@H](OC(=O)[C@]34CCC(C)(C)C[C@H]3C3=CCC5[C@@]6(C)CC[C@H](O[C@@H]7O[C@H](CO[C@@H]8OC[C@H](O)[C@H](O)[C@H]8O)[C@@H](O)[C@H](O)[C@H]7O)C(C)(C)C6CC[C@@]5(C)[C@]3(C)C[C@H]4O)OC[C@@H](O)[C@@H]2O)[C@H](O)[C@H](O[C@@H]2OC[C@](O)(CO)[C@H]2O)[C@H]1O[C@@H]1OC[C@H](O)[C@H](O[C@@H]2OC[C@@H](O)[C@H](O)[C@H]2O)[C@H]1O (stereo partly specified)
- activation [1]: 5.36%
- activity change, negative = inhibition [2]: 7.19% [at 11.2 µM]
- activity change, negative = inhibition [3]: 10.7% [at 11.2 µM]

Structure (SMILES): CC1=CC(=O)C2(OC3OC(C)C(O)C(OC(=O)/C=C/c4ccccc4)C3O)C=COC(OC3OC(CO)C(O)C(O)C3O)C12 (stereo unspecified)
- activation [1]: -13.7%
- Potency [2]: inactive
- Potency [3]: inactive

Structure (SMILES): C=CC(C)(CC/C=C(\C)C(=O)OC[C@H]1O[C@@H](OC(C)(C=C)CC/C=C(\C)C(=O)O[C@H]2[C@H](O)[C@@H](O)[C@H](OC(C)(C=C)CC/C=C(\C)C(=O)O)O[C@@H]2CO)[C@H](O)[C@@H](O)[C@@H]1O)O[C@@H]1O[C@H](CO)[C@@H](O)[C@H](O)[C@H]1O (stereo partly specified)
- activation [1]: -9.16%
- Potency [2]: inactive
- Potency [3]: inactive

Structure (SMILES): CC1C=CC2CCCCC2C1CCC1CC(O)CC(=O)O1 (stereo unspecified)
- activation [1]: -0.893%
- Potency [2]: inactive
- Potency [3]: inactive

Structure (SMILES): O=S(=O)(N[C@H]1CCCC[C@@H]1N1CCOCC1)c1ccc(Cl)cc1
- activation [1]: -16.3%
- Potency [2]: inactive
- Potency [3]: inactive

Structure (SMILES): C/C=C(\C)C(=O)OC1C2(O)CC3=C4CC(=O)OC(c5ccoc5)C4(C)CCC3C(C)(C2=O)C(C(OC(C)=O)C(=O)OC)C1(C)C (stereo unspecified)
- activation [1]: -7.63%
- Potency [2]: inactive
- Potency [3]: inactive

Structure (SMILES): Cc1ccc2c(c1)c1c(n2CCc2ccc(C)nc2)CCN(C)C1
- activation [1]: 14.3%
- Potency [2]: inactive
- Potency [3]: inactive

Structure (SMILES): C=C1CC23CC1CCC2C12OC(=O)C(C)(C(O)CC1O)C2C3C(=O)O (stereo unspecified)
- activation [1]: -7.14%
- Potency [2]: inactive
- Potency [3]: inactive

Structure (SMILES): COc1cc(O)cc(OC2OC(CO)C(O)C(O)C2O)c1 (stereo unspecified)
- activation [1]: 21.4%
- Potency [2]: inactive
- Potency [3]: inactive

Structure (SMILES): O=C(O)/C=C/c1ccc(-c2ccc(O)c(C34CC5CC(CC(C5)C3)C4)c2)cc1
- Potency [1]: 26.9 µM (active)
- Potency [2]: inactive
- Potency [3]: inactive

Structure (SMILES): C=CC1(C)CC=C2C(CCC3C(C)(C(=O)O)CCCC23C)C1 (stereo unspecified)
- activation [1]: -1.53%
- Potency [2]: inactive
- Potency [3]: inactive

Structure (SMILES): CC1CCC2(C(=O)OC3OC(CO)C(O)C(O)C3O)CCC3(C(=O)O)C(=CCC4C5(C)CCC(OC6OC(C)C(O)C(O)C6O)C(C)(C)C5CCC43C)C2C1C (stereo unspecified)
- activation [1]: -10.7%
- Potency [2]: inactive
- Potency [3]: inactive

Structure (SMILES): CC(=O)c1[nH]cc(CCC(=O)O)c1CC(=O)O
- activation [1]: -15.3%
- Potency [2]: inactive
- Potency [3]: inactive

Structure (SMILES): C=C[C@](C)(CC/C=C(\C)C(=O)O)O[C@@H]1OC[C@H](O)[C@H](O)[C@H]1O
- activation [1]: 7.14%
- Potency [2]: inactive
- Potency [3]: inactive

Structure (SMILES): CCC1=C(C)C(=O)C(C)CC12C(=O)CCC2C(=O)O (stereo unspecified)
- activation [1]: -11.5%
- Potency [2]: inactive
- Potency [3]: inactive

Structure (SMILES): COC1CC(=O)C23C(=O)NC(CC(C)C)C2C(C)C(C)=CC3/C=C(\C)CCCC1O (stereo unspecified)
- activation [1]: 16.8%
- Potency [2]: inactive
- Potency [3]: inactive

Structure (SMILES): CC(=O)O[C@@]1(C)C[C@@H](O)[C@]2(O)C=CO[C@@H](O[C@@H]3O[C@H](CO)[C@@H](O)[C@H](O)[C@H]3O)[C@@H]21
- activation [1]: -14.5%
- Potency [2]: inactive
- Potency [3]: inactive

Structure (SMILES): CC(=O)NC(CCC(=O)O)C(=O)NCCc1ccc(O)cc1 (stereo unspecified)
- activation [1]: -14.5%
- Potency [2]: inactive
- Potency [3]: inactive

Structure (SMILES): CC(=O)OC(CSC1CCC(=O)OC(C)CCC(=O)C1)C(=O)O (stereo unspecified)
- activation [1]: -6.87%
- Potency [2]: inactive
- Potency [3]: inactive

Structure (SMILES): Nc1ncnc2c([C@@H]3N[C@H](CO)[C@@H](O)[C@H]3O)c[nH]c12
- activation [1]: -8.93%
- Potency [2]: inactive
- Potency [3]: inactive
